The results in this text go back to PubChem BioAssay (NCATS).

Values without a mark were called inactive. Records with an inconclusive call do not appear. Activity calls are given as the source filed them. Unless noted, the call rests on the fitted dose curve; in most records, active means well fitted curve in the direction sought with a large enough effect; inconclusive means small, poorly fitted or top-dose-only effect, or another doubt; inactive means no such curve, though single readings can be large; an effect the other way counts as inactive or inconclusive.

Assay [1] can be described thus: Cellular Toxicity (caspase-3) NIH 3T3 (AID 666).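 Further: caspase signal read after 16 h compound exposure; 0% = DMSO basal and 100% = 100 µM tamoxifen stimulation.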 To be noted: NIH 3T3 caspase-3 activation, apoptosis/toxicity, 0% DMSO, 100% is 100 µM tamoxifen; series mostly up to 92.2 µM. The essentials:
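Mouse NIH 3T3 fibroblasts (1000 cells/well) were treated with compound for 16 hr at 37°C in complete medium; caspase-3/7 activity was read by Caspase-Glo luminescence. Normalized to DMSO and 100 uM tamoxifen; AC50 from Hill fits.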

Assay [2] can be described thus: Cellular Toxicity (caspase-3) Renal Proximal Tubule (AID 667).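 Further: cells exposed to compound for 16 hours at 37 °C before detection; 0% = DMSO basal and 100% = 10 µM staurosporine.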 To be noted: renal proximal tubule cells; series mostly up to 91.7 µM. The method, boiled down: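 AC50 derived by standard Hill fit of concentration-response data, normalized between DMSO basal and 10 uM staurosporine as 100% stimulation. Cells: primary rat kidney proximal tubule, 16 h treatment at 37 °C.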

Assay [3] is described as follows: Cell Viability - LYMP2-001 (AID 921).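 Further: 0% = DMSO only and full inhibition = tetraoctylammonium bromide control wells; nearly all actives have a fitted effect of over 70% in size.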 To be noted: LYMP2-001 lymphoblastoid cell viability; series mostly up to 92.2 µM. The method, boiled down:
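Steps: seed 2500 lymphoblastoid cells/well; 5 hr, 37 C; add compound; 24 hr, 37 C; CellTiter-Glo reagent, 30 min room temperature; read luminescence. Concentration-response modeled by Hill equation for AC50.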

Assay [4] is described as follows: MultiTox-Fluor Cytotoxicity Assay - LYMP1-001 - Dead Cells (AID 946).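 Further: 0% = DMSO and 100% = tetraoctylammonium bromide.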 To be noted: LYMP1-001 lymphoblastoid cells, dead-cell protease fluorescence; series mostly up to 92.2 µM. The essentials: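 In this qHTS, 15 uM tetraoctylammonium bromide defined 100% and DMSO defined basal activity. Lymphoblastoid cells (LYMP1-001, 2500 per well) received compound for 16 hr at 37 C before a fluorogenic dead-cell substrate readout at 485/520 nm.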

The nature of assay [5]: MultiTox-Fluor Cytotoxicity Assay - LYMP1-001 - Live Cells (AID 947).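 Further: 0% = DMSO only and full inhibition = tetraoctylammonium bromide control.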 To be noted: LYMP1-001 lymphoblastoid cells, live-cell protease fluorescence viability; series mostly up to 92.2 µM.
Assay [6] can be described thus: Cell Viability - LYMP1-002 - Assay at 16 hr (AID 948).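 Further: 0% = DMSO alone and full effect = 92 µM tetraoctylammonium bromide.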 To be noted: LYMP1-002 lymphoblastoid cell viability; series mostly up to 92.2 µM. The method, boiled down: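 Seed 2500 LYMP1-002 cells per well in complete medium and hold 5 hr at 37 C. Add compound across a concentration series and incubate 16 hr at 37 C. Add CellTiter-Glo, wait 30 min at room temperature, read luminescence.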

Assay [7] in a line: MultiTox-Fluor Cytotoxicity Assay - LYMP1-002 - Live Cells (AID 955). Further: on the % scale 0 is the no-effect control and ±100 the full control effect. To be noted: LYMP1-002 lymphoblastoid live-cell protease fluorescence viability; series mostly up to 46.1 µM. The method, boiled down:
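Human lymphoblastoid LYMP1-002 cells, 2500/well in complete medium, rested 5 hr at 37 C, then exposed to compounds for 16 hr at 37 C. Live-cell protease cleavage of GF-AFC read by fluorescence (Ex/Em 405/510) after 60 min at room temperature; AC50 from Hill fits.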

A short description of assay [8]: MultiTox-Fluor Cytotoxicity Assay - LYMP1-003 - Dead Cells (AID 961).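 Further: 0% = DMSO and 100% = tetraoctylammonium bromide; nearly all actives have a fitted effect of over 70% in size.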 To be noted: LYMP1-003 lymphoblastoid cells, dead-cell protease fluorescence; series mostly up to 92.2 µM. The method, boiled down: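 Acute toxicity is scored as increased dead-cell protease activity in human lymphoblastoid LYMP1-003 cells after 16 h compound exposure in complete culture medium. Activity is normalized to DMSO basal and 15 uM tetraoctylammonium bromide as full response.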

Assay [9] can be described thus: MultiTox-Fluor Cytotoxicity Assay - LYMP1-003 - Live Cells (AID 962).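 Further: 0% = DMSO only and full loss = 92 µM tetraoctylammonium bromide; cytotoxic hits lower the live-cell protease signal.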 To be noted: LYMP1-003 lymphoblastoid cells, MultiTox-Fluor live-cell protease fluorescence; series mostly up to 92.2 µM. The method, boiled down:
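LYMP1-003 human lymphoblastoid cells (2500/well) in complete medium were preincubated 5 hr at 37 C, then exposed to compounds for 16 hr at 37 C. Live-cell protease cleavage of GF-AFC read by fluorescence (Ex/Em 405/510); AC50 from Hill fits.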

Assay [10] in a line: Cell Viability - LYMP1-003 - Assay at 24 hr (AID 963).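 Further: plate controls were DMSO only for no effect and tetraoctylammonium bromide positive control for full effect.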 As to conditions: LYMP1-003 lymphoblastoid cell viability; series mostly up to 92.2 µM. The method, boiled down: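 Human lymphoblastoid LYMP1-003 cells (2500/well) were rested 5 hr at 37 C, then exposed to compounds in complete medium for 24 hr at 37 C. Cellular ATP was quantified by CellTiter-Glo luminescence, and AC50 values came from Hill fits of concentration-response data.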

The nature of assay [11]: Cell Viability - LYMP2-013 (AID 970).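 Further: 0% = DMSO only and full inhibition = tetraoctylammonium bromide control; nearly all actives have a fitted effect of over 55% in size.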 As to conditions: LYMP2-013 lymphoblastoid cells viability; series mostly up to 92.2 µM. The method, boiled down: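 Human lymphoblastoid cells, 2500/well, were preincubated 5 hr at 37 C, then treated with compounds for 24 hr at 37 C in complete medium. Intracellular ATP was read by CellTiter-Glo luminescence; AC50 from Hill-equation fits of concentration-response data.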

The nature of assay [12]: Cell Viability - LYMP2-015 (AID 971).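 Further: 0% = DMSO only and full effect = 92 µM tetraoctylammonium bromide; nearly all actives have a fitted effect of over 55% in size.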 To be noted: LYMP2-015 lymphoblastoid cell viability; series mostly up to 92.2 µM. The method, boiled down: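 Human lymphoblastoid cells (2500/well) in complete medium were preincubated 5 hr at 37 C, then compound-treated 24 hr at 37 C. Intracellular ATP was read by CellTiter-Glo luminescence after 30 min at room temperature; AC50 came from Hill-equation concentration-response fits.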

Assay [13] can be described thus: Cell Viability - LYMP2-019 (AID 973).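 Further: 0% = DMSO alone and full effect = 92 µM tetraoctylammonium bromide; nearly all actives have a fitted effect of over 55% in size.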 As to conditions: LYMP2-019 lymphoblastoid cell line viability; series mostly up to 92.2 µM. The method, boiled down:
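Human lymphoblastoid cells were seeded at 2500 cells/well, preincubated 5 hr at 37 C, then exposed to compounds for 24 hr at 37 C in complete medium. Intracellular ATP was measured by CellTiter-Glo luminescence; AC50 from Hill fits.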

Assay [14] in a line: Cell Viability - LYMP2-023 (AID 975).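 Further: cellular ATP measured by luciferase luminescence as viability proxy; plate controls were DMSO only for no effect and 92 µM tetraoctylammonium bromide control for full effect; nearly all actives have a fitted effect of over 55% in size.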 As to conditions: LYMP2-023 lymphoblastoid cell viability; series mostly up to 92.2 µM. The method, boiled down: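 Human lymphoblastoid cells (2500/well) were preincubated 5 hr at 37 C, then exposed to compounds for 24 hr at 37 C in complete medium. Cellular ATP was read by CellTiter-Glo luminescence, and AC50 came from Hill-equation fits.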

Assay [15] in a line: Cell Viability - LYMP2-025 (AID 976).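 Further: plate controls were DMSO only for no effect and tetraoctylammonium bromide control for full effect.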 As to conditions: LYMP2-025 lymphoblastoid cell viability; series mostly up to 92.2 µM. The method, boiled down: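 Human lymphoblastoid LYMP2-025 cells (2500/well) were pre-incubated 5 hr at 37 C, then treated with compounds for 24 hr at 37 C in complete medium. Viability was read as intracellular ATP by CellTiter-Glo luminescence; AC50 from Hill fits.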

Assay [16] can be described thus: qHTS assay for small molecule agonists of the antioxidant response element (ARE) signaling pathway measured by Nrf2-dependant transcriptional activity (AID 720636; active means well fitted curve in the direction sought with a large enough effect in the repeat runs; an effect the other way counts as inactive or inconclusive; further: potency means the concentration at half of the fitted maximal effect). As to conditions: ARE-luc HepG2, Nrf2 luciferase reporter, 16 h; series mostly up to 92.4 µM. The essentials: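 We exposed ARE-luc HepG2 cells, seeded in assay medium with 1% dialyzed FBS and allowed 6 hr to adhere, to test compounds overnight (16 hr, 37 C) before measuring luciferase with ONE-Glo.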
(In qHTS, concentration-response curves come from the screen itself.)

Assay [17] can be described thus: qHTS assay for small molecule antagonists of the retinoid-related orphan receptor gamma (ROR-gamma) signaling pathway - cell viability counter screen (AID 720652; active means well fitted curve in the direction sought with a large enough effect in the repeat runs; an effect the other way counts as inactive or inconclusive;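 further: CHO reporter cells with doxycycline-induced ROR-gamma expression; compound exposure lasted 16 hr before ATP read; on the % scale 0 is the no-effect control and ±100 the full control effect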). As to conditions: RORgamma reporter cell line viability counter screen; series mostly up to 92.2 µM. The essentials:
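Counter screen in CHO cells carrying TET-inducible ROR-gamma and an ROR response element-luciferase reporter; cells plated 5 hr, compound pinned, doxycycline added, then 16 hr at 37 C. Viability read as intracellular ATP by CellTiter-Glo luminescence.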

The nature of assay [18]: qHTS assay for small molecule agonists of the antioxidant response element (ARE) signaling pathway measured by Nrf2-dependant transcriptional activity - cell viability counter screen (AID 720653; active means well fitted curve in the direction sought with a large enough effect in the repeat runs; an effect the other way counts as inactive or inconclusive; further: on the % scale 0 is the no-effect control and ±100 the full control effect). As to conditions: ARE-bla HepG2 viability, CellTiter-Glo ATP luminescence, 16 h; max response: hits give low values. The method, boiled down:
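Cytotoxicity counter screen: intracellular ATP quantified by CellTiter-Glo luminescence in the same ARE-bla HepG2 plates, after 16 h compound exposure and a 2 h beta-lactamase substrate step.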

A short description of assay [19]: qHTS assay for cell viability of the p53RE-bla HCT-116 cell line (AID 743292). As to conditions: p53RE-bla HCT-116 viability, ATP luminescence, 16 h; series mostly up to 95 µM. The method, boiled down:
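In this qHTS counter-screen, metabolically competent p53RE-bla HCT-116 cells were counted via their ATP content. Compounds were applied for 16 h at 37 C and luciferase-coupled luminescence was measured.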

A short description of assay [20]: qHTS assay for small molecule activators of the human pregnane X receptor (PXR) signaling pathway (AID 720659; call rule not given here; further: 0% is about no effect). To be noted: DPX-2 HepG2 CYP3A4-luciferase, 24 h; series mostly up to 92.3 µM.

Turning to `CC(C)(c1ccc(OCC2CO2)cc1)c1ccc(OCC2CO2)cc1` (stereo not given), the call in assay [1], in assay [2], in assay [3], in [5], in [6] and in assay [7] was inactive. Besides, the outcome in assay [9], in [10], in assay [11], in assay [12], in assay [13] and in [14] was inactive. In addition, the compound was classed as inactive in assay [15], in assay [17], in assay [19] and in assay [20]. Besides, the Potency entry in [4] and in assay [8] was “inactive” each time. In assay [16], the Potency is 66.8 µM (active). Also, the max response in assay [18] is -3.1%.
